Calb FLC: C. albicans growth modulation with fluconazole; C. albicans CaCi-2 (fluconazole-resistant clinical isolate) + fluconazole, Alamar Blue growth, 48 h; growth inhibition, % (concentration not given with the values); 0.57% of 300,000 active;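 active = growth inhibition above about 58% in most replicates, limit read from the data, passing the limit was not always enough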;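 also: all wells also contain fluconazole at 8 µg/ml as a sub-toxic cotreatment; 0% = median of DMSO wells and 100% = median of geldanamycin control wells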
CSC inhib: blocks cancer stem cells; cancer stem cell-like cells viability, luminescence; inhibition, % at 7.5 µM; 1.1% of 300,000 active; in the data active = inhibition above about 75%; tested in HMLE shEcad cells
Beta cell apopt: blocks beta cell apoptosis; 0.8% of 300,000 active; protection from apoptosis, % (no concentration beside the values); INS-1E cytokine-induced death, ATP luminescence, 48 h; percent of positive-control rescue, neutral wells zero;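 active = Every replicate reaches about 75%, or at least half do and their mean reaches it too, limit read from the data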;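 also: 0% = cytokine-treated negative control wells and 100% = positive control rescue; higher means more ATP so stronger rescue from cytokine killing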
SKKanGAS inh: inhibitors of SKKanGAS S. pyogenes growth in kanamycin (SK-promoter or general growth effect); BacTiter-Glo, 6 h; 1.3% of 300,000 active; inhibition, % at 7.5 µM;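 active = mean replicate score, as percent of positive control median, at least 50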;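 also: strain carries kanamycin resistance gene driven by streptokinase promoter and grows in 40 µg/ml kanamycin; loss of luminescence reflects streptokinase promoter inhibition or plain growth inhibition; 0% = median of DMSO wells and 100% = positive control at its reference dose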
MPTP inh: permeability transition pore inhibition | 1.4% of 360,000 active | inhibition, % at 10 µM | isolated mouse mitochondria, Ca2+ swelling absorbance, 30 min;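 active = inhibition of 50% or more, scaled per plate between neutral and stimulator controls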;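 also: 0% = DMSO wells given calcium and 100% = 1 mM EGTA wells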
Mdm2 MdmX PPI: inhibitors of human Mdm2/MdmX interaction | O15151+Q00987 | SaOS-2 split-luciferase Mdm2/MdmX complementation, luminescence | inhibition, % at 8 µM | 3% of 330,000 active | AID 485346;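 active = inhibition of at least 50% at 8 µM in the primary screen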
Mdm2-MdmX conf: confirmation of human Mdm2/MdmX interaction inhibitors | shares compounds with Mdm2 MdmX PPI | Mdm2-MdmX binding, luminescent assay | inhibition, % at 8 µM | 55% of 10,000 active | AID 489028; in the data active = inhibition above about 40%
Full FLuc ctr: full-length luciferase inhibition in Mdm2/MdmX counter-screen; AID 504607; SaOS-2 full-length luciferase counterscreen, luminescence; inhibition, % at 8 µM; shares compounds with Mdm2 MdmX PPI; 77% of 6,200 active;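 active = mean inhibition at 8 µM reaching about 37%, which flags the compound as non-specific, limit read from the data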;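 also: p53-null SaOS-2 cells with luciferase driven by a doxycycline-inducible promoter; compound on cells about two nights before reading with doxycycline added after day one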
Starred values were filed as active, the others as inactive; / = not tested or not shown; + = active, no number. Rows were chosen to be rich in hits. Some 5.4% of all compounds tested hit in one or more screens of this group.

SMILES | Calb FLC | CSC inhib | Beta cell apopt | SKKanGAS inh | MPTP inh | Mdm2 MdmX PPI | Mdm2-MdmX conf | Full FLuc ctr
C[C@@H]1CC=C[C@@H]2[C@H]1C(=O)N(Cc1ccccc1)[C@H]2c1ccccc1Br | / | / | / | / | -1 | 2 | / | /
Cc1ccc2[nH]c3c(c2c1)CCCC3NC(=O)CCl (stereo unspecified) | -1 | 39 | -18 | 8 | 0 | 80* | 31 | 18
COc1ccc(Br)cc1/C=N/NC(=O)c1cc(Br)ccc1O | -1 | / | -5 | 9 | / | 21 | / | /
O=C1CC(c2ccco2)CC2=C1C1c3ccccc3C(=O)N1c1ccccc1N2 (stereo unspecified) | -3 | 28 | -16 | 11 | -1 | 68* | 27 | /
CCN1C(=O)/C(=C\c2ccncc2)SC1=S | 6 | 22 | -4 | -5 | 0 | 16 | / | /
CCc1cc2c(=O)[nH]c(-c3ccccn3)nc2s1 | 20 | / | 66 | 55* | -2 | 72* | 26 | 46*
CC(=O)Nc1sc2c(c1-c1nc3ccccc3s1)CN(C(C)C)CC2 | / | / | 97* | / | 0 | 99* | 93* | 57*
CC1=CC(C)[C@H](/C=N/n2c(=O)[nH]c3c([nH]c4ccc(Br)cc43)c2=O)C(C)C1 (stereo partly specified) | -7 | + | 61 | 8 | 12 | 98* | 18 | /
O=S1(=O)CCN(Cc2ccncc2)CC1 | / | / | / | / | 1 | / | / | /
Cc1ccc(S(=O)(=O)Nc2ccc3c(c2)C(=O)N([C@H](C)CO)C[C@H](C)[C@@H](CN(C)Cc2ccc(-c4ccccc4)cc2)O3)cc1 | / | 62 | 2 | / | -2 | 77* | 9 | /
CCOc1ccc(NC(=NCc2ccc3c(c2)OCO3)SC2CC(=O)N(c3ccc(OCC)cc3)C2=O)cc1 (stereo unspecified) | -1 | 22 | 19 | 2 | 2 | 66* | 63* | 65*
CC1(C(=O)NS(=O)(=O)Cc2cccc(Cl)c2)CCN1C(=O)CC1CCCC1 (stereo unspecified) | / | / | / | / | 0 | / | / | /
Nc1nc(Cl)nc2c1ncn2C1OC(CO)C(O)C1O (stereo unspecified) | / | / | / | / | -2 | / | / | /
CN(CC(=O)Nc1cc(C(F)(F)F)ccc1-n1cncn1)Cc1ccccc1N1CCOCC1 | / | / | / | / | -2 | / | / | /
C=CCn1c(SCC(=O)NC2CC2)nc2sc(CC)cc2c1=O | 57 | -7 | -1 | 30 | 0 | 13 | / | /
C/C(=N\Nc1cc(-c2ccccc2)nc(-c2ccccc2)n1)c1ccc(O)c(C)c1 | -4 | / | 17 | 98* | 6 | 53* | 6 | /
COc1ccc2nc(-c3ccccc3)[nH]c2c1 | -2 | 7 | 12 | 1 | 0 | -207 | / | /
Cc1ccc(-n2c(C)cc(C3N=C(N)Nc4nc5ccccc5n43)c2C)c(C)c1 (stereo unspecified) | -50 | 13 | 14 | 42 | 6 | 72* | 28 | /
COc1ccccc1NC(=O)CN1CCN(CC(=O)Nc2ccc(Cl)c(C(F)(F)F)c2)CC1 | / | / | / | / | 3 | / | / | /
N#CCC(=O)Nc1ccc(C(=O)OC(C(=O)Nc2cc(C(F)(F)F)ccc2Cl)c2ccccc2)cc1 (stereo unspecified) | / | 14 | -6 | 61* | 1 | 52* | 39 | 71*
COc1ccc(C(C(=O)NCC2CCCO2)N(Cc2cccs2)C(=O)c2snc(C(N)=O)c2N)cc1 (stereo unspecified) | 27 | 16 | -3 | -3 | 2 | 52* | 49* | 88*
CSc1nnc(-c2cnccn2)n1Cc1ccccc1 | 8 | -12 | -1 | -4 | 0 | 5 | / | /
Cn1nc(-c2ccccn2)nc2c(=O)n(C)c(=O)nc1-2 | 4 | 120* | 127* | 52* | 1 | 66* | 80* | 34
Cc1ccc(N(Cc2cc3cc(C)ccc3[nH]c2=O)C(=O)c2cccs2)cc1 | 15 | -10 | -1 | 5 | -1 | 25 | / | /
COc1ccc2c(c1)-c1c(sn(-c3ccc(OC)c(OC)c3)c1=S)C(C)(C)N2 | 34 | 74 | / | 20 | -5 | 55* | 19 | /
Cc1sc2nc(SCC(=O)C(C)(C)C)n(Cc3ccco3)c(=O)c2c1C | -1 | 63 | 9 | 45 | 4 | 37 | / | /
